# Values without a mark were called inactive.
# Compound: C#CCNC(=O)CCSSCCC(=O)NCCc1ccc(C=O)c(C=O)c1
# Assay: lysine labeling ratio R10:1 (500 µM / 50 µM probe), SILAC-ABPP in living cells; higher = lower intrinsic lysine reactivity toward the probe, active = 2 or less
# Details: HeLa; probe concentrations 500 vs 50 µM
# How it was run: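 With forward and reverse label swaps, light and heavy SILAC HeLa cells, alive and in PBS at room temperature, were exposed to either 500 µM or 50 µM of an alkyne-tagged lysine probe bearing a disulfide link. After mixing, lysates were clicked to biotin-azide, cut with trypsin, pulled down on neutravidin, freed with DTT, alkylated and analysed on a TIMS-TOF Pro by LC-MS/MS. The per-lysine value R is the median over forward and reverse replicates of the filtered median high-probe/low-probe MS1 peptide ratio. It is capped at 20.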
# Sequence of UniProt P05556 (P05556 whole entry): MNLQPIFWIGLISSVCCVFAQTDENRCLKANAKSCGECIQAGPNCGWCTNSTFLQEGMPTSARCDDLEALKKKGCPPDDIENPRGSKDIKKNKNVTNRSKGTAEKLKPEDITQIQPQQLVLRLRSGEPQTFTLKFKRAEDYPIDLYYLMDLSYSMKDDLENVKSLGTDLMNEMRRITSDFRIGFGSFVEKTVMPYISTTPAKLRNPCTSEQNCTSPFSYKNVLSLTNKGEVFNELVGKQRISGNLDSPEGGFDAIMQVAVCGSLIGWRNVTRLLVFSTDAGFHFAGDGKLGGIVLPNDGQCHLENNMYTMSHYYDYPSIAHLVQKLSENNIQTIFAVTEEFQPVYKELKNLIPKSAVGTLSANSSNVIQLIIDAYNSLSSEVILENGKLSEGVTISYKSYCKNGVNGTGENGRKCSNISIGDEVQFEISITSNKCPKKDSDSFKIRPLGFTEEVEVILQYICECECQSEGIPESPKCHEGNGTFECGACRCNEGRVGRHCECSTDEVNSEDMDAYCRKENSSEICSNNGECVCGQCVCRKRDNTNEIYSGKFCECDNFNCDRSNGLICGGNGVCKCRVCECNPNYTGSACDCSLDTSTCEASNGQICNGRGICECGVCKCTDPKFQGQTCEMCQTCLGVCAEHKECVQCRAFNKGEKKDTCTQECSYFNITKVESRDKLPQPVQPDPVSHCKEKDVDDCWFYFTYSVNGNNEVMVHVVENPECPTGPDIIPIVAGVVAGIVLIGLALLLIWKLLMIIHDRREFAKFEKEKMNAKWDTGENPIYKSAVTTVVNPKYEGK
# Sequence of UniProt P02786 (P02786 whole entry, looked up): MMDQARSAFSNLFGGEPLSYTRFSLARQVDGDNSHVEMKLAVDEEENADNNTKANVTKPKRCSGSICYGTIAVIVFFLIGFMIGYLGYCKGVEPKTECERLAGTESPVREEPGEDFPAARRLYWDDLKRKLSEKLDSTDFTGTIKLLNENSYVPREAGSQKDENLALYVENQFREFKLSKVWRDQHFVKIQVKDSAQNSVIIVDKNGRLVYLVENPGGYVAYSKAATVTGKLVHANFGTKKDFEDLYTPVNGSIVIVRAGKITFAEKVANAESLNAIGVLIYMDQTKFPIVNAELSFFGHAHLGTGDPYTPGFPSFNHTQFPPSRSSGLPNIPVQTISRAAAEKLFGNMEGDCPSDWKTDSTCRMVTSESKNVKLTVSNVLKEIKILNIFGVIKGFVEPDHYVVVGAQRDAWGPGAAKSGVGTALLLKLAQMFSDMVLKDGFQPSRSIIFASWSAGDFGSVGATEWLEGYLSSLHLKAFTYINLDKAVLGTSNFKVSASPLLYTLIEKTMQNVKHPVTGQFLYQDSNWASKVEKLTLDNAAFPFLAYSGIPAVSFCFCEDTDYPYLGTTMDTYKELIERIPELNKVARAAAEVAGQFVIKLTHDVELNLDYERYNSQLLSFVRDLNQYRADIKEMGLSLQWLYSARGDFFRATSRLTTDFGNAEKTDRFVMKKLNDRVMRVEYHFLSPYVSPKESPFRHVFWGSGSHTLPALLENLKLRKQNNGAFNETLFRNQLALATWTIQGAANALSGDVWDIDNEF
# Sequence of UniProt P08670 (P08670 whole entry): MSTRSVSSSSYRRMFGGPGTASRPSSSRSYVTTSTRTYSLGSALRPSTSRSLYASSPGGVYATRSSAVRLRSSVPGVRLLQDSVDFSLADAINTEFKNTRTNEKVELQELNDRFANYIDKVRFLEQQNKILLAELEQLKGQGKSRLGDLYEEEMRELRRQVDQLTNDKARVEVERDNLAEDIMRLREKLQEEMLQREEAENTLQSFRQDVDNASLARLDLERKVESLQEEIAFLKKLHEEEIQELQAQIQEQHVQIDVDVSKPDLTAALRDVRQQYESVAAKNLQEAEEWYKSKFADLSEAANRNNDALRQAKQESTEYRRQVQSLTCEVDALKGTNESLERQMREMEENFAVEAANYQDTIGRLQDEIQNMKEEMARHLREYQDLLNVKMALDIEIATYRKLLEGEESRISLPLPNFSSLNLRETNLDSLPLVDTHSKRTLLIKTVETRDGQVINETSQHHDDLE
# Sequence of UniProt Q9HCU4 (Q9HCU4 whole entry): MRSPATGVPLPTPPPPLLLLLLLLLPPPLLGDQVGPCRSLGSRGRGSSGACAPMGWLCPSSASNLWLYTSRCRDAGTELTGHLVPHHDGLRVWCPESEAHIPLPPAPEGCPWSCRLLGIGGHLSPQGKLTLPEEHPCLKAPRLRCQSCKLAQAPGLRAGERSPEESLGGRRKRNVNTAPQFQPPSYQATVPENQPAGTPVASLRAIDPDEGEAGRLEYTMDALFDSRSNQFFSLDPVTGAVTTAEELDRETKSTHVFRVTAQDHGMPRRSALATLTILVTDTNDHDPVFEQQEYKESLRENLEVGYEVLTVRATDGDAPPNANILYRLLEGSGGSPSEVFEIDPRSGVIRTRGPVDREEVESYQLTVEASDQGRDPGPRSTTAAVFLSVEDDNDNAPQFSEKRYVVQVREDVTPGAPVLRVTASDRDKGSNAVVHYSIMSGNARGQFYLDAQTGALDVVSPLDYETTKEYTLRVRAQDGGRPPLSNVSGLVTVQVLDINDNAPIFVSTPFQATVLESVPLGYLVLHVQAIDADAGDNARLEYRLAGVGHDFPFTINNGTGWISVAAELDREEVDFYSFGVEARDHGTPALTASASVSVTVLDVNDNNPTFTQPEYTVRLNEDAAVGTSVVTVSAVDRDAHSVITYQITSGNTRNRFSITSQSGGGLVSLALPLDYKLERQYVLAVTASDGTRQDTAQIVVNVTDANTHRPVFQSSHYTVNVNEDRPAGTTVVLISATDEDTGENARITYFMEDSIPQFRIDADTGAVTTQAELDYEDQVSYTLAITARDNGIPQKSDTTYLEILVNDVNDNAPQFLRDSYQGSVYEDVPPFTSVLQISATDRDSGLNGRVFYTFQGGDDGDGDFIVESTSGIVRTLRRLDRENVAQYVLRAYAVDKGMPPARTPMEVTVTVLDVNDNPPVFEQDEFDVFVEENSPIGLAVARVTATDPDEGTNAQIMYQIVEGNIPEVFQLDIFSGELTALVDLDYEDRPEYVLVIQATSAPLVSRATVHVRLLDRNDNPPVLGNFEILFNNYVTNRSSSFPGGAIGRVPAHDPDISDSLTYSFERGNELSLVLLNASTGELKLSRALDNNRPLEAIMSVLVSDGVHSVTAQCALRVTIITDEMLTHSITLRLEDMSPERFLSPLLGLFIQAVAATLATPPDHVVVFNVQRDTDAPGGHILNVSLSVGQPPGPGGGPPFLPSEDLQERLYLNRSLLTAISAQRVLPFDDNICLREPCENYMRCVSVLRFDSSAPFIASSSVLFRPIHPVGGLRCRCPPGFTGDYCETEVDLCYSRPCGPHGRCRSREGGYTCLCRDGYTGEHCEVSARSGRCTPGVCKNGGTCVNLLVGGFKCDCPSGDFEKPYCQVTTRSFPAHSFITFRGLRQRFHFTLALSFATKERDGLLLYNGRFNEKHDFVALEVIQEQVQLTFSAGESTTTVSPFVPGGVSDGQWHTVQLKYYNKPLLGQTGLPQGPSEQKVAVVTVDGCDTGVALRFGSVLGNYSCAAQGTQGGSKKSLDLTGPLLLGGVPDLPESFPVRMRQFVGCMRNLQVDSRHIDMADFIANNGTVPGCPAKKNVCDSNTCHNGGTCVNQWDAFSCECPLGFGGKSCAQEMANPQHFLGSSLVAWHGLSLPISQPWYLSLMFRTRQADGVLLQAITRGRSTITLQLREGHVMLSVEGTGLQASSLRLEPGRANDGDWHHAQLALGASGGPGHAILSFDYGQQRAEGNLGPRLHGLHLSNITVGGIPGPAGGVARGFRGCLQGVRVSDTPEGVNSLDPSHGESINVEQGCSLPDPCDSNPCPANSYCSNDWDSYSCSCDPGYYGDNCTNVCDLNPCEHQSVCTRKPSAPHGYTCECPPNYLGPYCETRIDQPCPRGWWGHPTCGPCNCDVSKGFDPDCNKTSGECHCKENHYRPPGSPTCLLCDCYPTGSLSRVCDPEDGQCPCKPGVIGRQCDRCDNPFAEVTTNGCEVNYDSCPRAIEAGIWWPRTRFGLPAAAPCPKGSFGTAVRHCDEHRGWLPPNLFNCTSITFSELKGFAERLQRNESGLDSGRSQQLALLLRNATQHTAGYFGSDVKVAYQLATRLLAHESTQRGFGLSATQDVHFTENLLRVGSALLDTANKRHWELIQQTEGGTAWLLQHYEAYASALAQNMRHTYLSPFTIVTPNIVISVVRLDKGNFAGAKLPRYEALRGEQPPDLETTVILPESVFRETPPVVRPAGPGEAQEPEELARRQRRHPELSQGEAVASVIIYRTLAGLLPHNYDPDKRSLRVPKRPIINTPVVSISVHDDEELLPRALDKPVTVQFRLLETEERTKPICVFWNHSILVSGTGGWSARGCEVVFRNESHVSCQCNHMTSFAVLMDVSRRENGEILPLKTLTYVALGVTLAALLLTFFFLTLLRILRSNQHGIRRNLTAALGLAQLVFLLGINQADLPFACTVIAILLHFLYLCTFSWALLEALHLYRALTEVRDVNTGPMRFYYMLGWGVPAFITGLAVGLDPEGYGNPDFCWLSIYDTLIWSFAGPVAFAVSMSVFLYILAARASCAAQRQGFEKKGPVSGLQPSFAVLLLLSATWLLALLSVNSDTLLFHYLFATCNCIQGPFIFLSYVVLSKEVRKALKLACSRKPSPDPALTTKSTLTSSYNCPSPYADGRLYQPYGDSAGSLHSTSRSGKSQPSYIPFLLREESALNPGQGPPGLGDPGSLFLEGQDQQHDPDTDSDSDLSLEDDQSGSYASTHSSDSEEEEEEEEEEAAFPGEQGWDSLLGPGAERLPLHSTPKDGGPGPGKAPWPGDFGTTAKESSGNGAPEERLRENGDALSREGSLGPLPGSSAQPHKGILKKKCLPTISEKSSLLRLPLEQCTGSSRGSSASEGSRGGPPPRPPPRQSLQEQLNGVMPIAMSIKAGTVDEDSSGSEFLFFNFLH
# Sequence of UniProt P16949 (P16949 whole entry): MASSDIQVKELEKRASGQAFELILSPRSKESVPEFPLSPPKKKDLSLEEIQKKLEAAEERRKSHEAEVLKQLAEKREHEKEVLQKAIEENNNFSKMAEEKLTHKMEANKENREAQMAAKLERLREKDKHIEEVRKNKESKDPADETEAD
row,Target,lysine labeling ratio R10:1
1,RPL28 (lysine site: K135) (UniProt P46779),3.84
2,UniProt P46781 (lysine site: K66),2.63
3,FBLN1 (lysine site: K649) (UniProt P23142),2.26
4,ITIH1 (lysine site: K125) (UniProt P19827),4.42
5,AHNAK (lysine site: K563) (UniProt Q09666),2.5
6,LAMC1 (lysine site: K1191) (UniProt P11047),2.51
7,ITGB1 (lysine site: K134) (UniProt P05556),1.83 (active)
8,VIM (lysine site: K168) (UniProt P08670),3.85
9,ITGA6 (lysine site: K127) (UniProt P23229),1.74 (active)
10,CELSR2 (lysine site: K2121) (UniProt Q9HCU4),2.98
11,EPCAM (lysine site: K155) (UniProt P16422),2.33
12,MSN (lysine site: K63) (UniProt P26038),1.1 (active)
13,S100A4 (lysine site: K35) (UniProt P26447),6.43
14,FASN (lysine site: K1704) (UniProt P49327),2.46
15,ITGB1 (lysine site: K100) (UniProt P05556),10.5
16,COPA (lysine site: K1134) (UniProt P53621),2.48
17,STOML2 (lysine site: K254) (UniProt Q9UJZ1),5.22
18,TSPAN6 (lysine site: K179) (UniProt O43657),1.94 (active)
19,PPL (lysine site: K492) (UniProt O60437),1.71 (active)
20,UniProt P26639 (lysine site: K712),1.83 (active)

row,Target,lysine labeling ratio R10:1
1,UniProt P62249 (lysine site: K60),4.81
2,ITGB1 (lysine site: K73) (UniProt P05556),2.27
3,PDIA3 (lysine site: K104) (UniProt P30101),1.07 (active)
4,MYH9 (lysine site: K1181) (UniProt P35579),3.53
5,CD109 (lysine site: K1022) (UniProt Q6YHK3),0.98 (active)
6,TGFBR3 (lysine site: K686) (UniProt Q03167),1.81 (active)
7,UniProt Q9BTX1 (lysine site: K628),5.32
8,SEMA3C (lysine site: K40) (UniProt Q99985),3.38
9,ACTN4 (lysine site: K437) (UniProt O43707),2.2
10,NUCB2 (lysine site: K184) (UniProt P80303),2.65
11,UniProt P60842 (lysine site: K146),3.63
12,TFRC (lysine site: K177) (UniProt P02786),2.39
13,A2M (lysine site: K115) (UniProt P01023),0.757 (active)
14,ROBO1 (lysine site: K224) (UniProt Q9Y6N7),0.52 (active)
15,RPS3 (lysine site: K108) (UniProt P23396),4.95
16,TFRC (lysine site: K673) (UniProt P02786),3
17,VIM (lysine site: K120) (UniProt P08670),10
18,EPHA7 (lysine site: K272) (UniProt Q15375),2.33
19,L1CAM (lysine site: K378) (UniProt P32004),14
20,STMN1 (lysine site: K126) (UniProt P16949),2.8
